Measured values as given in PubChem BioAssay (NCATS).
Results filed as inconclusive are left out. Entries that show only a call come without a potency. Active and inactive are the calls of the source. The call rests on the fitted dose curve; in most records, active means well fitted curve in the direction sought with a large enough effect; inconclusive means small, poorly fitted or top-dose-only effect, or another doubt; inactive means no such curve, though single readings can be large; an effect the other way counts as inactive or inconclusive.

What was measured:
[1] = qHTS of pediatric cancer cell lines to identify multiple opportunities for drug repurposing: Confirmatory screen for BT-12 cells (AID 1347112); further: nearly all actives have a fitted effect of over 55% in size
Summary of the method: (§1)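 Cells (500-1,000/well) rested 5 h, then received compounds for 48 h; metabolically active cells were measured by CellTiter-Glo luminescence. Final concentrations spanned up to 46 µM (MIPE, 11-point) or 0.59 nM-46 µM (NPC, 8-point) in primary screens, 11-point in follow-ups.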

[2] = qHTS of pediatric cancer cell lines to identify multiple opportunities for drug repurposing: Confirmatory screen for LAN-5 cells (AID 1347113); further: nearly all actives have a fitted effect of over 65% in size
Summary of the method: as §1

[3] = qHTS of pediatric cancer cell lines to identify multiple opportunities for drug repurposing: Confirmatory screen for DAOY cells (AID 1347114); further: nearly all actives have a fitted effect of over 65% in size
Summary of the method: (§2)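 Viability measured as metabolically active cells via CellTiter-Glo luminescence following 48 hours of compound exposure, 11-point dilutions in confirmatory testing. 500-1,000 cells/well plated 5 hours before dosing; controls were DMSO and 2.3 µM bortezomib.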

[4] = qHTS of pediatric cancer cell lines to identify multiple opportunities for drug repurposing: Confirmatory screen for SJ-GBM2 cells (AID 1347116); further: nearly all actives have a fitted effect of over 60% in size
Summary of the method: as §2

[5] = qHTS of pediatric cancer cell lines to identify multiple opportunities for drug repurposing: Confirmatory screen for TC32 cells (AID 1347118);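 further: cells exposed to compound for 48 h before the read; nearly all actives have a fitted effect of over 65% in size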
Summary of the method: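 Luminescent CellTiter-Glo read-out of metabolically active TC32 cells after 48 h compound exposure. Primary: MIPE 11-point, 0.78 nM–46 µM; NPC 8-point, 0.59 nM–46 µM. Confirmatory: 11-point dilutions.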

[6] = qHTS of pediatric cancer cell lines to identify multiple opportunities for drug repurposing: Confirmatory screen for control Hh wild type fibroblast cells (AID 1347121); further: nearly all actives have a fitted effect of over 70% in size
Summary of the method: as §1

[7] = qHTS of pediatric cancer cell lines to identify multiple opportunities for drug repurposing: Confirmatory screen for U-2 OS cells (AID 1347122); further: nearly all actives have a fitted effect of over 65% in size
Summary of the method: as §1

[8] = qHTS of pediatric cancer cell lines to identify multiple opportunities for drug repurposing: Confirmatory screen for BT-37 cells (AID 1347117); further: nearly all actives have a fitted effect of over 55% in size
Summary of the method: as §1

[9] = qHTS of pediatric cancer cell lines to identify multiple opportunities for drug repurposing: Confirmatory screen for MG 63 (6-TG R) cells (AID 1347119); further: nearly all actives have a fitted effect of over 55% in size
Summary of the method: as §1

[10] = qHTS of pediatric cancer cell lines to identify multiple opportunities for drug repurposing: Confirmatory screen for NB-EBc1 cells (AID 1347115);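 further: cells exposed to compound for 48 h before the viability read; nearly all actives have a fitted effect of over 45% in size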
Summary of the method: as §1
Potency means the concentration at half of the fitted maximal effect.

SMILES	Potency [1]	Potency [2]	Potency [3]	Potency [4]	Potency [5]	Potency [6]	Potency [7]	Potency [8]	Potency [9]	Potency [10]
CNCc1ccc(-c2[nH]c3cc(F)cc4c3c2CCNC4=O)cc1	inactive	inactive	inactive	inactive	5.85 µM (active)	inactive	inactive			
COc1ccc(-c2ccc3c(N4CCOC[C@H]4C)nc(N4CCOC[C@H]4C)nc3n2)cc1CO		0.293 µM (active)			0.208 µM (active)		0.329 µM (active)	0.233 µM (active)	0.0928 µM (active)	
COc1ccc(-c2oc3cc(OC)ccc3c2C(=O)c2ccc(C#N)cc2)cc1	inactive	inactive	inactive	inactive		inactive	inactive	inactive	inactive	
Nc1nc2[nH]cc(CCc3ccc(C(=O)N[C@@H](CCC(=O)O)C(=O)O)cc3)c2c(=O)[nH]1	inactive	inactive	inactive		0.465 µM (active)	inactive	inactive			inactive
C#Cc1cccc(Nc2ncnc3cc(OCCOC)c(OCCOC)cc23)c1					14.7 µM (active)	inactive		5.85 µM (active)	16.5 µM (active)	
CN(C)c1ccc(C2Nc3ccc4ccccc4c3C3=C2C(=O)CC(C)(C)C3)cc1Br (stereo not given)	inactive	inactive	inactive	8.27 µM (active)	15.1 µM (active)	inactive			7.59 µM (active)	42.7 µM (active)
Cc1cn[nH]c1	inactive	inactive	inactive	inactive	inactive	inactive	inactive	inactive		inactive
Cn1cnc2c(F)c(Nc3ccc(Br)cc3Cl)c(C(=O)NOCCO)cc21	inactive	inactive			inactive	inactive	16.5 µM (active)			inactive
Cn1cnc([N+](=O)[O-])c1Sc1ncnc2nc[nH]c12	inactive				1.34 µM (active)	inactive				
COc1ccc(-c2ccc3c(N4CCOCC4)nc(N4C[C@@H](C)O[C@@H](C)C4)nc3n2)cc1CO	5.22 µM (active)		9.27 µM (active)	1.47 µM (active)			1.65 µM (active)			
COc1cccc2cc(-c3nc(C4CCC(C(=O)O)CC4)n4ncnc(N)c34)[nH]c12 (stereo not given)					inactive	inactive		inactive		inactive
Cc1c(CN2CCN(C(=O)C(C)C)CC2)sc2c(N3CCOCC3)nc(-c3cnc(N)nc3)nc12		0.737 µM (active)			0.737 µM (active)		0.737 µM (active)	0.737 µM (active)	0.369 µM (active)	
Nc1nc2c(ncn2COCCO)c(=O)[nH]1	inactive	inactive	inactive	inactive	inactive	inactive	inactive		inactive	inactive
CCOc1ccn(-c2ccc(F)cc2)c(=O)c1C(=O)Nc1ccc(Oc2ccnc(N)c2Cl)c(F)c1	inactive	inactive	inactive	14.7 µM (active)	7.37 µM (active)	inactive	inactive		10.4 µM (active)	inactive
CS(=O)(=O)c1ccc(C(=O)Nc2ccc(Cl)c(-c3ccccn3)c2)c(Cl)c1	inactive	inactive	inactive	inactive	4.65 µM (active)	inactive	inactive	inactive	inactive	inactive
O=NN(CCCl)C(=O)NCCCl	inactive	inactive	inactive	inactive		inactive	inactive		20.8 µM (active)	
Oc1cccc(-c2nc(N3CCOCC3)c3oc4ncccc4c3n2)c1		0.537 µM (active)		2.93 µM (active)	0.427 µM (active)			0.851 µM (active)	0.135 µM (active)	13.5 µM (active)
CO[C@@H]1[C@H](N(C)C(=O)c2ccccc2)C[C@H]2O[C@]1(C)n1c3ccccc3c3c4c(c5c6ccccc6n2c5c31)C(=O)NC4			inactive			inactive	inactive			
OC(CN1CCC(Cc2ccc(F)cc2)CC1)c1ccc(Cl)cc1 (stereo not given)	inactive	inactive	inactive	inactive		inactive			inactive	inactive
CCC(C)(C)C(=O)O[C@H]1C[C@@H](C)C=C2C=C[C@H](C)[C@H](CC[C@@H]3C[C@@H](O)CC(=O)O3)[C@H]21	inactive	inactive	5.85 µM (active)		16.5 µM (active)		10.4 µM (active)		2.93 µM (active)	inactive

SMILES	Potency [1]	Potency [2]	Potency [3]	Potency [4]	Potency [5]	Potency [6]	Potency [7]	Potency [8]	Potency [9]	Potency [10]
O=C(c1cc(Cc2n[nH]c(=O)c3ccccc23)ccc1F)N1CCN(C(=O)C2CC2)CC1	18.5 µM (active)			inactive	inactive	inactive			inactive	inactive
Cc1oncc1C(=O)Nc1ccc(C(F)(F)F)cc1	inactive	inactive	inactive			inactive	inactive	inactive		inactive
COCC(=O)NCC=Cc1ccc2ncnc(Nc3ccc(Oc4ccc(C)nc4)c(C)c3)c2c1		42.7 µM (active)	16.5 µM (active)	inactive	26.9 µM (active)	42.7 µM (active)		24 µM (active)	38 µM (active)	30.2 µM (active)
CN1CCN(CCCN2c3ccccc3Sc3ccc(C(F)(F)F)cc32)CC1	23.3 µM (active)		18.5 µM (active)				23.3 µM (active)	23.3 µM (active)	23.3 µM (active)	
COc1cc(Nc2ncc3c(n2)-c2ccc(Cl)cc2C(c2c(F)cccc2OC)=NC3)ccc1C(=O)O	inactive			inactive	0.147 µM (active)	inactive	10.4 µM (active)		0.233 µM (active)	20.8 µM (active)
CC(C=CC1=C(C)CCCC1(C)C)=CC=CC(C)=CC(=O)O	inactive	inactive	inactive	inactive	16.5 µM (active)	inactive	inactive	inactive		inactive
O=C(NOC[C@H](O)CO)c1ccc(F)c(F)c1Nc1ccc(I)cc1F			inactive	inactive	inactive	inactive	1.31 µM (active)			
Nc1nc2ccc(OC(F)(F)F)cc2s1	inactive			inactive	inactive	inactive			18.5 µM (active)	inactive
C[C@]1(c2nc3c(C(N)=O)cccc3[nH]2)CCCN1		inactive	inactive	inactive	18.5 µM (active)	inactive	inactive		inactive	inactive
Cc1c(C)c2c(c(C)c1O)CCC(C)(COc1ccc(CC3SC(=O)NC3=O)cc1)O2 (stereo not given)	inactive	inactive		inactive	inactive	inactive		inactive		inactive
CCCS(=O)(=O)Nc1ccc(F)c(C(=O)c2c[nH]c3ncc(-c4ccc(Cl)cc4)cc23)c1F	inactive				18.5 µM (active)	inactive	23.3 µM (active)			inactive
COc1cc2nccc(Oc3ccc(NC(=O)NC4CC4)c(Cl)c3)c2cc1C(N)=O			inactive	inactive	14.7 µM (active)	inactive				inactive
NC(N)=NC(=O)c1nc(Cl)c(N)nc1N	inactive	inactive	inactive	inactive		inactive	7.37 µM (active)		inactive	inactive
NCCCC(N)(C(=O)O)C(F)F (stereo not given)	inactive	inactive	inactive	inactive		inactive	inactive	inactive	inactive	inactive
CCC(C)n1ncn(-c2ccc(N3CCN(c4ccc(OC[C@H]5CO[C@](Cn6cncn6)(c6ccc(Cl)cc6Cl)O5)cc4)CC3)cc2)c1=O (stereo not given in full)		inactive		inactive	3.29 µM (active)	inactive			inactive	inactive
NC(=O)c1ccc(I)c([N+](=O)[O-])c1	inactive	inactive	61.8 µM (active)	inactive	39 µM (active)	inactive	inactive	inactive	inactive	inactive
OC[C@H](Cc1ccccc1)Nc1nc(Oc2ccc3c(c2)CCC3)nc2c1ncn2Cc1ccc(-c2ccccc2)cc1	inactive			inactive		inactive		inactive		
CCN(CC)CCCC(C)Nc1ccnc2cc(Cl)ccc12 (stereo not given)	inactive	inactive	inactive		inactive	inactive	inactive	inactive		inactive
CCOc1cc(N2CCC(O)CC2)ccc1Nc1ncc2c(n1)N(C)c1ccccc1C(=O)N2C					0.928 µM (active)	inactive		7.37 µM (active)	4.14 µM (active)	
